# Hits are enriched below; roughly 12% of the tested compounds scored in any of these assays.
# Pf growth 48h: P. falciparum growth inhibition at 48 hours (one generation); P. falciparum luciferase growth in erythrocytes, 48 h; AID 504832; Potency, µM (titrated, usually from 28.7 µM), for inactives: at the highest dose activity change, negative = inhibition, actives largely listed as inhibitors; 310,000 tested, 5.9% active; note: % is set by controls: 0 for no effect and ±100 for the full control effect
#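 Luminescence readout; reporter = integrated firefly luciferase in P. falciparum. RBC culture at 2% hematocrit, 0.1% parasitemia final, 37 C/5% CO2; decreased signal taken as growth inhibition.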
# AmpC detergent: blocks E. coli AmpC beta-lactamase in detergent assay | 370,000 tested, 0.041% active | P00811 | AID 485294 | Potency, µM (top dose mostly 114 µM), for inactives: at the top dose activity change, negative = inhibition, usual class: inhibitors | AmpC hydrolysis of nitrocefin, absorbance 480 nm, 0.01% Triton;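 note: 0% = no-compound wells and -100% = no-enzyme wells; nearly all actives have a fitted effect of over 25% in size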
# Target sequence (P00811 whole entry, looked up): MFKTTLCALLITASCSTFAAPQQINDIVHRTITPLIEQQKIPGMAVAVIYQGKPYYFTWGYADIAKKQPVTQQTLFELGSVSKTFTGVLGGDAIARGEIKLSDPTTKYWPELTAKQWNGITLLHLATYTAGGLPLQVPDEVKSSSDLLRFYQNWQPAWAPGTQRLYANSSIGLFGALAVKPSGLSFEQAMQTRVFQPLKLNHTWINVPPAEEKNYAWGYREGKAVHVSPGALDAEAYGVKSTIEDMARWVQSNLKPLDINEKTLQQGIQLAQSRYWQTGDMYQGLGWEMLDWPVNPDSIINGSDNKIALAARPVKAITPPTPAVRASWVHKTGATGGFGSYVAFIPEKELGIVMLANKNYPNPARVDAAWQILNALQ
#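 AmpC (5.3 nM in the dispensed reagent) in 20 mM phosphate pH 7.0 with 0.01% (detergent screen) or 0.0001% Triton X-100 was preincubated with compounds for 15 min at room temperature. Nitrocefin was then added from an 800 uM solution, and hydrolysis was followed at 480 nm.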
# AmpC inh no detg: inhibitors of E. coli AmpC beta-lactamase without detergent; AmpC nitrocefin hydrolysis, absorbance 480 nm, 0.0001% Triton; AID 485341; Potency, µM (doses to about 57.1 µM), for inactives: at the highest dose activity change, negative = inhibition, usual class: inhibitors; 330,000 tested, 0.52% active; P00811;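 note: plate controls were no compound for no effect and no enzyme for full effect; nearly all actives have a fitted effect of over 20% in size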
#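 20 mM phosphate pH 7.0 + 0.01% (detergent screen) or 0.0001% Triton X-100; 5.3 nM AmpC reagent; cpd preinc 15 min RT; nitrocefin (800 uM stock) to start; A480 q20 s × 4 min; Activity was normalised to no-enzyme and no-compound control wells.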
# Pf growth 96h: P. falciparum growth inhibition at 96 hour, primary screen for plastid delayed-death inhibitors; Potency, µM (highest dose often 28.7 µM), inactives show at the highest dose activity change, negative = inhibition, actives largely listed as inhibitors; P. falciparum luciferase reporter growth, 96 h; 320,000 tested, 6.9% active; note: % is set by controls: 0 for no effect and ±100 for the full control effect
#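 96 h incubation, 37 C, 5% CO2, of luciferase-reporter P. falciparum-infected RBCs (2% hematocrit, 0.05% parasitemia final) with test compounds; endpoint luminescence.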
# SARS PLP yeast: SARS-CoV PLP inhibition in yeast. S. cerevisiae expressing SARS-CoV PLpro, growth rescue. Potency, µM (top dose mostly 32.9 µM), for inactives: at the highest dose activity, positive = growth rescue, actives largely listed as activators. 330,000 tested, 0.19% active. AID 485353; calls by dose curve; note: 0% is about no effect; nearly all actives have a fitted effect of over 55% in size
# Sm TGR inh: S. mansoni TGR enzyme inhibition; purified TGR, DTNB reduction, TNB absorbance 405 nm; AID 485364; Q962Y6; 360,000 tested, 3% active; Potency, µM (top dose mostly 114 µM), inactives show top-dose activity change, negative = inhibition, actives largely listed as inhibitors; note: % is set by controls: 0 for no effect and ±100 for the full control effect; nearly all actives have a fitted effect of over 60% in size
#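 Kinetic colorimetric format: TGR-catalysed, NADPH-driven DTNB reduction monitored via TNB absorbance. Enzyme dispensed at 20 nM; compound exposure 15 min at room temperature before reaction start.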
# * marks the source's active call; other numbers are inactive results; ? = inconclusive; . = not tested or not shown; [ ] = dose if it differs, or a comment. Unless noted, calls come from the whole dose curve; as a rule, active = well fitted curve in the direction sought with a large enough effect; inconclusive = small, poorly fitted or top-dose-only effect, or another doubt; inactive = no such curve, though single readings can be large; an effect the other way counts as inactive or inconclusive. Potency is the fitted concentration of half-maximal effect.
SMILES,Pf growth 48h,AmpC detergent,AmpC inh no detg,Pf growth 96h,SARS PLP yeast,Sm TGR inh
Brc1ccc(CN2CCc3nc(Nc4ccccc4)ncc3C2)s1,.,4%,.,.,.,-7%
O=C(NC1CCCN(Cc2ccc(Cl)cc2)C1)c1ccccc1C(F)(F)F (stereo not drawn),?,2%,32%,4.7µM*,1%,0%
Cc1cc(=O)oc2cc(OC(C)C(=O)NCC3CCC(C(=O)O)CC3)ccc12 (stereo not drawn),-35%,4%,-19%,?,2%,4%
Cc1oc2ncn(C)c(=O)c2c1C(=O)NCCCN(Cc1ccccc1)C(C)C,.,11%,.,.,.,10%
COc1ccc(S(=O)(=O)NCCCN2CCCC2=O)cc1OC,75%,-11%,-11%,?,-7%,2%
C/C(=N\NC(=O)CNC(=O)c1cccs1)c1ccc(Cl)c(Cl)c1,14%,-13%,-27%,7%,-8%,-13%
CCn1c(=NC(=O)CS(=O)(=O)c2ccc(F)cc2)sc2cccc(OC)c21,12µM*,?,-28%,?,.,-1%
COc1ccc(CCNC(=O)CSc2ccc(-c3ccco3)nn2)cc1,-12%,-9%,-18%,-26%,0%,13µM*
CC1(C(=O)O)COC(c2ccc(Cl)cc2)OC1 (stereo not drawn),2.9µM*,2%,-25%,7%,-4%,7%
Cc1ccccc1OCCNCC(C)O (stereo not drawn),1%,0%,2%,13µM*,1%,-1%
CC(=O)NCCc1c[nH]c2ccccc12,13%,?,-17%,13%,-1%,-13%
Cc1c(Cl)ccc2sc(N3CCN(C(=O)CS(=O)(=O)c4ccccc4)CC3)nc12,.,6%,.,.,.,20%
CC(Sc1nncn1C)C(=O)Nc1ccc(Cl)cn1 (stereo not drawn),31%,?,-2%,48%,8%,0%
COc1ccc(-c2c(C#N)c(N)nc3c2CCCCCC3)cc1OC,.,-12%,-9%,-20%,3%,-7%
Oc1ccccc1N1CCN(c2ncnc3scc(-c4ccccc4)c23)CC1,5.9µM*,?,-11%,5.2µM*,-6%,5%
Cn1c(=O)c2c(SCC(=O)N3CCOCC3)nc(CC(C)(C)C)nc2n(C)c1=O,5%,-3%,-14%,-4%,1%,2%
N#Cc1ccc(NC(=O)Nc2ccc(Oc3ccc(NC(=O)Nc4ccc(C#N)cc4)cc3)cc2)cc1,1.7µM*,10%,-50%,?,3%,-1%
CCOC(=O)C1=C(C)NC(=O)NC1c1c(OCC(=O)N2CCCCC2)ccc2ccccc12 (stereo not drawn),12µM*,?,69%,25%[5.75 µM],3%,-1%
COc1ccccc1C(=O)NCC(=O)OC(C)C(=O)NC1CCCCC1C (stereo not drawn),-19%,-2%,11%,-22%,0%,3%
CCC/C(=N\NC(=O)c1ccco1)c1ccc(Cl)s1,-28%,?,-29%,13µM*,?,3%
CS(=O)(=O)Nc1ccc(C(=O)NCCSCc2ccccc2)cc1,?,8%,-30%,13µM*,1%,15%
CCN(CCn1cccn1)Cc1nc(Cc2cccc(F)c2)no1,0%,-4%,18%,?,1%,-6%
O=c1ccn(-c2cccc(C(F)(F)F)c2)nc1-c1ccn(-c2ccccc2F)n1,?,-2%,121%,5.9µM*,7%,-1%
CC(Nc1ccc(S(=O)(=O)N2CCN(C)CC2)cc1[N+](=O)[O-])c1ccccc1 (stereo not drawn),?,-14%,8%,?,?,?
CC1=C(C(=O)N2CCCCC2)C(c2cccc(Cl)c2)n2c(nc3ccccc32)N1 (stereo not drawn),.,24%,.,.,.,-1%
COc1ccc(OC)c(S(=O)(=O)Nc2c(C)n(C)n(-c3ccccc3)c2=O)c1,-7%,?,-7%,15µM*,6%,-16%
CCOC(=O)CNC(=O)N1CCCC(CNS(=O)(=O)c2cccs2)C1 (stereo not drawn),9%,4%,-5%,10µM*,-1%,3%

# Compound activity (PubChem)
